PubChem BioAssay (NCI)
This is part of a sample that, as a whole, favours compounds with a hit. Of some 83,000 tested, about 20% had one in any assay.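 A percent growth of 40 corresponds to 60% growth inhibition; 0 means no net growth; -100 means all cells died. Active threshold: below 10.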 The source made the active and inactive calls.

system: RPMI-8226 leukemia; assay: NCI-60 one-dose screen, 48 h (100 = growth as untreated, 0 = no growth, -100 = all killed); conditions: 10 µM unless noted

Row | Structure (SMILES) | growth
1 | Cc1ccc(C(=O)Nc2ccc(-n3ccnc3)c(C(F)(F)F)c2)cc1C#Cc1cnc2cccnn12 | -4.27% (active)
2 | N/C(=N\c1nc2ccccc2s1)NC(=O)Nc1ccccc1F | 15.8% (inactive)
3 | Cc1nc2sccn2c1-c1nnc(SCC(C)C)o1 | 57.9% (inactive)
4 | O=[N+]([O-])c1cccc(-c2nnc3c(/C=C/c4ccc(F)cc4)nc4ccccc4n23)c1 | 102% (inactive)
5 | C=CC(=O)N1CCN(c2ccc3nc4c(nc3c2C(F)(F)F)C(=O)c2ncccc2C4=O)CC1 | -20.2% (active)
6 | CN1CCN(CCS(=O)(=O)Nc2cc(-c3ccc4ncnc(Nc5ccc(F)c(Cl)c5)c4c3)cnc2Cl)CC1 | 75.2% (inactive)
7 | COc1ccc(N=Nc2c(N)nn3c(-c4ccc(F)cc4)ccnc23)cc1 | 95.5% (inactive)
8 | O=C(N/N=C/c1c[nH]c2ccccc12)Nc1ccc(F)c(Cl)c1 | 27.5% (inactive)
9 | N#CCc1nnc(NC(=O)c2ccc(-n3c(=O)[nH]c4ccccc4c3=O)cc2)s1 | 111% (inactive)
10 | CCOc1ccc(-c2cc(-c3cc(C(C)C)c(O)cc3C)nn2-c2ccc(S(N)(=O)=O)cc2)cc1 | 13.8% (inactive)
11 | CN1CCN(c2ccc3c4c(cccc24)C(=O)N(c2cccc(-c4nn(-c5ccccc5)cc4-c4nc5ccccc5s4)c2)C3=O)CC1 | 43.1% (inactive)
12 | O=C(Cn1c(-c2ccccc2)nc2ccccc21)N=Nc1c(O)[nH]c2ccc(Cl)cc12 | 20.4% (inactive)
13 | CCc1ccc(SC2c3cc(OC)ccc3Oc3nc(N)c(C#N)c(N)c32)cc1 (stereo not drawn) | -15.6% (active)
